Conditions in all cases: mRNA level, 48 h; actives raise or lower the signal
Read-out in test [1]: Ezrin (EZR), EZR (gene 7430)
The test is described as follows: LTEA_HepaRG_EZR: Life Technologies and Expression Analysis (LTEA) Assay for Ezrin (EZR) using HepaRG (AID 2283491). In short, it runs like this:
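Differentiated human HepaRG cells, 48 h after plating, were exposed in serum-free induction medium for 48 hours to eight half-log concentrations up to 100 uM in 0.5% DMSO. EZR mRNA was measured by TaqMan qRT-PCR, normalized to ACTB, GAPDH and POLR2A, and fitted bidirectionally against DMSO.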

Read-out in test [2]: Fatty Acid-Binding Protein 1 (FABP1), FABP1 (gene 2168)
The test is described as follows: LTEA_HepaRG_FABP1: Life Technologies and Expression Analysis (LTEA) Assay for Fatty Acid-Binding Protein 1 (FABP1) using HepaRG (AID 2283494). In short, it runs like this:
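Differentiated human HepaRG cells exposed 48 h in serum-free induction medium to eight half-log concentrations up to 100 uM (0.5% DMSO), duplicate. FABP1 mRNA by qRT-PCR, normalised to ACTB, GAPDH, POLR2A; bidirectional fitting against DMSO.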

Read-out in test [3]: Glutamate-cysteine ligase catalytic (GCLC), GCLC (gene 2729)
As to the kind of experiment: LTEA_HepaRG_GCLC: Life Technologies and Expression Analysis (LTEA) Assay for Glutamate-cysteine ligase catalytic (GCLC) using HepaRG (AID 2283498). In outline:
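Differentiated HepaRG cells exposed 48 h in serum-free induction medium, eight-point half-log series topping at 100 uM in 0.5% DMSO, duplicates. GCLC mRNA by qRT-PCR normalized to ACTB, GAPDH and POLR2A, fitted bidirectionally versus DMSO.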

Read-out in test [4]: growth arrest and DNA damage 45 (GADD45G), GADD45G (gene 10912)
As to the kind of experiment: LTEA_HepaRG_GADD45G: Life Technologies and Expression Analysis (LTEA) Assay for growth arrest and DNA damage 45 (GADD45G) using HepaRG (AID 2283499). In outline: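 GADD45G transcript level by qRT-PCR (housekeeping-normalized: ACTB, GAPDH, POLR2A) after 48 h chemical treatment of a single HepaRG lot in serum-free induction medium; eight-point half-log series up to 100 uM in 0.5% DMSO, duplicates, up- or down-regulation scored.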

Read-out in test [5]: Glutamate-cysteine ligase regulatory (GCLM), GCLM (gene 2730)
The test is described as follows: LTEA_HepaRG_GCLM: Life Technologies and Expression Analysis (LTEA) Assay for Glutamate-cysteine ligase regulatory (GCLM) using HepaRG (AID 2283500). In outline:
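Differentiated HepaRG cells exposed 48 h in serum-free induction medium to eight half-log concentrations up to 100 uM (0.5% DMSO). GCLM mRNA by TaqMan qRT-PCR, normalized to ACTB, GAPDH and POLR2A; bidirectional fit versus DMSO.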

Read-out in test [6]: Glutathione S-transferase M3 (GSTM3), GSTM3 (gene 2947)
As to the kind of experiment: LTEA_HepaRG_GSTM3: Life Technologies and Expression Analysis (LTEA) Assay for Glutathione S-transferase M3 (GSTM3) using HepaRG (AID 2283501). In short, it runs like this: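 GSTM3 transcript levels came from Fluidigm TaqMan qRT-PCR normalized to three housekeeping genes, fitted in both directions against DMSO. HepaRG cultures received chemicals for 48 h in serum-free induction medium (0.5% DMSO), 8 half-log concentrations up to 100 uM, duplicate.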

Read-out in test [7]: Heat shock 70 kDa protein 1 (HSPA1A), gene 3303
The test is described as follows: LTEA_HepaRG_HSPA1A: Life Technologies and Expression Analysis (LTEA) Assay for Heat shock 70 kDa protein 1 (HSPA1A) using HepaRG (AID 2283502). In outline:
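Human HepaRG cells in serum-free induction medium were exposed in duplicate for 48 h to 8 half-log concentrations, highest 100 uM, in 0.5% DMSO. HSPA1A mRNA read by TaqMan qRT-PCR, normalized to ACTB, GAPDH, POLR2A, fitted bidirectionally against DMSO.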

Read-out in test [8]: Hypoxia-inducible factor 1-alpha (Homo sapiens) (UniProt Q16665)
The test is described as follows: LTEA_HepaRG_HIF1A: Life Technologies and Expression Analysis (LTEA) Assay for Hypoxia-inducible factor 1 (HIF1A) Trancription factor using HepaRG (AID 2283503). In short, it runs like this:
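Differentiated HepaRG cells in serum-free induction medium exposed 48 h, in duplicate, to 8-point half-log series from 100 uM in 0.5% DMSO. HIF1A mRNA measured by TaqMan qRT-PCR, normalized to ACTB/GAPDH/POLR2A, fitted bidirectionally versus DMSO.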

Read-out in test [9]: 3-Hydroxy-3-Methylglutaryl-CoA Synthase 2 (HMGCS2), HMGCS2 (gene 3158)
The test is described as follows: LTEA_HepaRG_HMGCS2: Life Technologies and Expression Analysis (LTEA) Assay for 3-Hydroxy-3-Methylglutaryl-CoA Synthase 2 (HMGCS2) using HepaRG (AID 2283504). In short, it runs like this:
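Readout is HMGCS2 transcript by qRT-PCR, housekeeping-normalised (ACTB/GAPDH/POLR2A) and fitted bidirectionally against 0.5% DMSO. Differentiated HepaRG cells received chemicals 48 h, duplicate wells, eight half-log concentrations topping at 100 uM.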

Read-out in test [10]: Insulin Like Growth Factor 1 (IGF1), IGF1 (gene 3479)
As to the kind of experiment: LTEA_HepaRG_IGF1: Life Technologies and Expression Analysis (LTEA) Assay for Insulin Like Growth Factor 1 (IGF1) using HepaRG (AID 2283506). In outline: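 Differentiated HepaRG cells in serum-free induction medium, exposed 48 h in duplicate to 8 half-log concentrations up to 100 uM in 0.5% DMSO. IGF1 mRNA by Fluidigm qRT-PCR, normalised to ACTB, GAPDH and POLR2A.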

Read-out in test [11]: Intercellular Adhesion Molecule 1 (ICAM1), ICAM1 (gene 3383)
The test is described as follows: LTEA_HepaRG_ICAM1: Life Technologies and Expression Analysis (LTEA) Assay for Intercellular Adhesion Molecule 1 (ICAM1) using HepaRG (AID 2283507). In outline:
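ICAM1 transcript levels measured by qRT-PCR, normalized to three housekeeping genes (ACTB, GAPDH, POLR2A), after 48 h chemical exposure of HepaRG cells. Duplicate eight-point half-log series from 100 uM in 0.5% DMSO; gain or loss fitted against vehicle.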

Read-out in test [12]: Insulin-like growth factor-binding protein 1 (IGFBP1), IGFBP1 (gene 3484)
The test is described as follows: LTEA_HepaRG_IGFBP1: Life Technologies and Expression Analysis (LTEA) Assay for Insulin-like growth factor-binding protein 1 (IGFBP1) using HepaRG (AID 2283508). In outline:
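Read-out is qRT-PCR transcript level normalized to three housekeeping genes, fitted in both directions against 0.5% DMSO. Differentiated HepaRG cells received eight half-log concentrations (top 100 uM) in duplicate for 48 h in serum-free induction medium.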

Read-out in test [13]: Interleukin 6 (IL6), IL6 (gene 3569)
The test is described as follows: LTEA_HepaRG_IL6: Life Technologies and Expression Analysis (LTEA) Assay for Interleukin 6 (IL6) using HepaRG (AID 2283509). In outline: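 HepaRG cells exposed in duplicate for 48 h to eight half-log concentrations, top 100 uM, in 0.5% DMSO serum-free induction medium. mRNA measured by qRT-PCR, normalized to ACTB, GAPDH and POLR2A. Bidirectional fit versus DMSO.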

Read-out in test [14]: Early growth response protein 1 (EGR1) transcription factor, EGR1 (gene 1958)
The test is described as follows: LTEA_HepaRG_EGR1: Life Technologies and Expression Analysis (LTEA) Assay for Early growth response protein 1 (EGR1) transcription factor using HepaRG (AID 2283490). In outline: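 Differentiated HepaRG cells in serum-free induction medium exposed 48 hours, duplicate, to 8 half-log concentrations up to 100 uM in 0.5% DMSO. EGR1 mRNA measured by TaqMan qRT-PCR, normalized to ACTB, GAPDH, POLR2A; bidirectional fit versus DMSO.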

Read-out in the next test: CYP3A5 (gene 1577)
The test is described as follows: LTEA_HepaRG_CYP3A5: Life Technologies and Expression Analysis (LTEA) Assay for CYP3A5 using HepaRG (AID 2283493). In short, it runs like this:
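HepaRG cells, plated 48 h then in serum-free induction medium, dosed in duplicate for 48 h with eight half-log concentrations up to 100 uM in 0.5% DMSO. Gene mRNA by Fluidigm TaqMan qRT-PCR, normalized to ACTB, GAPDH, POLR2A.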

Read-out in test [15]: Cytochrome P450 4A22 (Homo sapiens) (UniProt Q5TCH4)
As to the kind of experiment: LTEA_HepaRG_CYP4A22: Life Technologies and Expression Analysis (LTEA) Assay for Cytochrome P450 4A22 (CYP4A22) using HepaRG (AID 2283495). In short, it runs like this: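 Gene expression measured by qRT-PCR against three housekeeping genes (ACTB, GAPDH, POLR2A), with gain or loss fitted relative to 0.5% DMSO vehicle. HepaRG cultures received 48 h chemical treatment, top concentration 100 uM, half-log steps, duplicate wells.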

Read-out in a further test: HGF (gene 3082)
As to the kind of experiment: LTEA_HepaRG_HGF: Life Technologies and Expression Analysis (LTEA) Assay for Hepatocyte Growth Facto (HGF) using HepaRG (AID 2283505). In outline:
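HGF transcript was quantified by TaqMan qRT-PCR against three housekeeping genes after 48 h treatment of HepaRG cells. Exposure ran in duplicate over eight half-log steps topping at 100 uM in 0.5% DMSO vehicle.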

Read-out in test [16]: Cytochrome P450 3A7 (Homo sapiens) (UniProt P24462)
As to the kind of experiment: LTEA_HepaRG_CYP3A7: Life Technologies and Expression Analysis (LTEA) Assay for CYP3A7 using HepaRG (AID 2283492). In short, it runs like this: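 CYP3A7 transcript measured by qRT-PCR (ACTB, GAPDH, POLR2A normalization) after 48 h chemical exposure of HepaRG cells in duplicate. Eight half-log concentrations, maximum 100 uM, 0.5% DMSO vehicle; bidirectional curve fitting against DMSO baseline.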

Molecules are shown by their SMILES. The source made the active and inactive calls. The calls were made as follows: active = hit-call score of the fitted dose curve at least 0.9, where 1 is the maximum; inactive = score below 0.9.

Hypoxia-inducible factor 1-alpha (Homo sapiens), sequence (Q16665 whole entry, looked up): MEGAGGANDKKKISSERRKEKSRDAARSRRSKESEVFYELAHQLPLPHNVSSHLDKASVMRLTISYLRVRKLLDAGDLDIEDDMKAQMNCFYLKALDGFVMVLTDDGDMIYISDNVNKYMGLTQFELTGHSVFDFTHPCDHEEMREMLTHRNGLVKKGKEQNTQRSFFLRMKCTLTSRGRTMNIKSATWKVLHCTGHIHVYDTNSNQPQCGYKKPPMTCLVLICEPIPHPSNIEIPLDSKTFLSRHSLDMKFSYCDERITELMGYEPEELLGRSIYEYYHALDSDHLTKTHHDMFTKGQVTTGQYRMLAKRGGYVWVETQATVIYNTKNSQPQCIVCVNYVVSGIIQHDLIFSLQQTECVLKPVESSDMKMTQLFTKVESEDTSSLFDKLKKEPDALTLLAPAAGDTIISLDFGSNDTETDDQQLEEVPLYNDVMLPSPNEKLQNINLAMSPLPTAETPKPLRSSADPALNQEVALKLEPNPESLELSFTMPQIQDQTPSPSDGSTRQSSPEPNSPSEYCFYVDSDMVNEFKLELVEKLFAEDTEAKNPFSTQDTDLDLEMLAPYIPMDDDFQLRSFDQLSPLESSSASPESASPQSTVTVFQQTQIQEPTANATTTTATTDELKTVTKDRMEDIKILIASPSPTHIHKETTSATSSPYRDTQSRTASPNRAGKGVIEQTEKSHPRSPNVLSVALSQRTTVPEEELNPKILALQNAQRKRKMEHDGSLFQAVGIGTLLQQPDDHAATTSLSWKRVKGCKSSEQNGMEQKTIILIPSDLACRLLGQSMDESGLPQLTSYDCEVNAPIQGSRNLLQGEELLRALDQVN
Cytochrome P450 3A7 (Homo sapiens), sequence (P24462 whole entry, looked up): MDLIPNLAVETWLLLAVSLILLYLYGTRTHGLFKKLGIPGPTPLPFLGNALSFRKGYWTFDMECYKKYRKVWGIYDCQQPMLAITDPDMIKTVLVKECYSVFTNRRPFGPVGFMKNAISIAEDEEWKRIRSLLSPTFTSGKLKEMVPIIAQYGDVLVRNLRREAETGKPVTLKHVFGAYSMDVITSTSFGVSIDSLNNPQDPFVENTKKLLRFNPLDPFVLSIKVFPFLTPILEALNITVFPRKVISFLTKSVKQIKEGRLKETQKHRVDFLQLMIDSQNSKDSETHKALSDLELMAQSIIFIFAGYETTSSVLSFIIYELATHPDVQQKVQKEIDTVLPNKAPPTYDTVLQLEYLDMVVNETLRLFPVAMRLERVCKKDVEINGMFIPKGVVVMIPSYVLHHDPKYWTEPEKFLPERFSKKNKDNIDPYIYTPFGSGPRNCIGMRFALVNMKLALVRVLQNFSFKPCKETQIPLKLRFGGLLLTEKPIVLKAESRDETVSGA

For `C[C@]12CC[C@@H]3c4ccc(O)cc4CC[C@H]3[C@@H]1CCC2=O`, the call in [1], in test [3], in test [4], in test [5], in [6] and in test [8] was inactive. Further, the compound was classed as inactive in [11], in test [12] and in [13]. Further, the AC50 is 30.8 µM (active) in test [2], 33.2 µM (active) in test [7], 72.7 µM (active) in test [9] and 50 µM (active) in test [10].
Turning to `COc1cc(C(=O)NC2CCN(C)CC2)ccc1Nc1ncc2c(n1)N(C1CCCC1)CC(F)(F)C(=O)N2C`, the AC50 in [14] was 9.31 µM (active); in [1], 28.7 µM (active); in [2], 6.44 µM (active); in [15] it was 3.23 µM (active); in test [3], 21.3 µM (active); in test [4], 85.6 µM (active). For the same compound, the AC50 in [6] is 3.73 µM (active); in [7], 31.7 µM (active); in test [9], 10.5 µM (active); in test [10] it was 3.45 µM (active); in test [11], 83.7 µM (active); in [12] it was 23.3 µM (active). The AC50 in test [13] was 25.2 µM (active). Besides, the result (in the test with CYP3A5 (gene 1577); in test [5]; in test [8]; with HGF (gene 3082)) was inactive.
`Oc1ccccc1`: the call (in test [14]; in test [1]; in test [16]; with CYP3A5 (gene 1577); in test [2]; in test [15]) was inactive. The outcome in test [3], in [4], in test [5], in test [7], in test [8] and in test [9] was inactive. Besides, the call (with HGF (gene 3082); in [10]; in [11]; in test [12]; in [13]) was inactive.
On to `O=c1[nH]sc2ccccc12`, for which the call (in [14]; in test [1]; in test [16]; with CYP3A5 (gene 1577); in test [2]; in test [15]) was inactive. Besides, the call in test [3], in test [4], in [5], in [7], in test [8] and in test [9] was inactive. Besides, the outcome (with HGF (gene 3082); in test [10]; in [11]; in test [12]; in test [13]) was inactive.

By AC50 is commonly meant the concentration at which the activity in the assay is half-maximal.

The record behind these values is PubChem BioAssay (EPA / NIEHS).
